Source: PubChem BioAssay
The source made the active and inactive calls.

Assays:
[1] = small molecules captured by biotinylated probe aFSTL3 – biochemical, small-molecule microarray, fluorescence 635/667, stem cell growth factor project, primary screen (AID 1064); details: higher = more signal;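 also: measures binding of the biotinylated anti-FSTL3 antibody to printed compounds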
[2] = binders from COS7 lysate, DM2A8 probe, primary screen, torsin A project, cell lysate, small-molecule microarray, fluorescence 635/667 (AID 1065); details: higher = more signal, COS7 lysate expressing mutant human TOR1A
[3] = small molecules captured by biotinylated probe aFGF2 – biochemical, small-molecule microarray, fluorescence 635/667, stem cell growth factor project, primary screen (AID 1067); details: higher = more signal;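 also: measures binding of biotinylated aFGF2 protein to printed compounds on slides; z-score merges feature fluorescence and signal-to-noise across triplicate slides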
[4] = small molecules captured by biotinylated probe aFGF10 – biochemical, small-molecule microarray, fluorescence 635/667, stem cell growth factor project, primary screen (AID 1071); details: higher = more signal;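 also: score merges 667 nm spot intensity and signal to noise from triplicate slides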
[5] = molecular target: Neurogenic locus notch homolog protein 2 (Homo sapiens) (UniProt Q04721); experiment: small molecules binding Notch2 protein – biochemical, small-molecule microarray, 635 nm fluorescence, stem cell growth factors, primary screen (AID 1073); details: higher = more signal
Neurogenic locus notch homolog protein 2 (Homo sapiens), sequence (Q04721 whole entry, looked up, canonical isoform): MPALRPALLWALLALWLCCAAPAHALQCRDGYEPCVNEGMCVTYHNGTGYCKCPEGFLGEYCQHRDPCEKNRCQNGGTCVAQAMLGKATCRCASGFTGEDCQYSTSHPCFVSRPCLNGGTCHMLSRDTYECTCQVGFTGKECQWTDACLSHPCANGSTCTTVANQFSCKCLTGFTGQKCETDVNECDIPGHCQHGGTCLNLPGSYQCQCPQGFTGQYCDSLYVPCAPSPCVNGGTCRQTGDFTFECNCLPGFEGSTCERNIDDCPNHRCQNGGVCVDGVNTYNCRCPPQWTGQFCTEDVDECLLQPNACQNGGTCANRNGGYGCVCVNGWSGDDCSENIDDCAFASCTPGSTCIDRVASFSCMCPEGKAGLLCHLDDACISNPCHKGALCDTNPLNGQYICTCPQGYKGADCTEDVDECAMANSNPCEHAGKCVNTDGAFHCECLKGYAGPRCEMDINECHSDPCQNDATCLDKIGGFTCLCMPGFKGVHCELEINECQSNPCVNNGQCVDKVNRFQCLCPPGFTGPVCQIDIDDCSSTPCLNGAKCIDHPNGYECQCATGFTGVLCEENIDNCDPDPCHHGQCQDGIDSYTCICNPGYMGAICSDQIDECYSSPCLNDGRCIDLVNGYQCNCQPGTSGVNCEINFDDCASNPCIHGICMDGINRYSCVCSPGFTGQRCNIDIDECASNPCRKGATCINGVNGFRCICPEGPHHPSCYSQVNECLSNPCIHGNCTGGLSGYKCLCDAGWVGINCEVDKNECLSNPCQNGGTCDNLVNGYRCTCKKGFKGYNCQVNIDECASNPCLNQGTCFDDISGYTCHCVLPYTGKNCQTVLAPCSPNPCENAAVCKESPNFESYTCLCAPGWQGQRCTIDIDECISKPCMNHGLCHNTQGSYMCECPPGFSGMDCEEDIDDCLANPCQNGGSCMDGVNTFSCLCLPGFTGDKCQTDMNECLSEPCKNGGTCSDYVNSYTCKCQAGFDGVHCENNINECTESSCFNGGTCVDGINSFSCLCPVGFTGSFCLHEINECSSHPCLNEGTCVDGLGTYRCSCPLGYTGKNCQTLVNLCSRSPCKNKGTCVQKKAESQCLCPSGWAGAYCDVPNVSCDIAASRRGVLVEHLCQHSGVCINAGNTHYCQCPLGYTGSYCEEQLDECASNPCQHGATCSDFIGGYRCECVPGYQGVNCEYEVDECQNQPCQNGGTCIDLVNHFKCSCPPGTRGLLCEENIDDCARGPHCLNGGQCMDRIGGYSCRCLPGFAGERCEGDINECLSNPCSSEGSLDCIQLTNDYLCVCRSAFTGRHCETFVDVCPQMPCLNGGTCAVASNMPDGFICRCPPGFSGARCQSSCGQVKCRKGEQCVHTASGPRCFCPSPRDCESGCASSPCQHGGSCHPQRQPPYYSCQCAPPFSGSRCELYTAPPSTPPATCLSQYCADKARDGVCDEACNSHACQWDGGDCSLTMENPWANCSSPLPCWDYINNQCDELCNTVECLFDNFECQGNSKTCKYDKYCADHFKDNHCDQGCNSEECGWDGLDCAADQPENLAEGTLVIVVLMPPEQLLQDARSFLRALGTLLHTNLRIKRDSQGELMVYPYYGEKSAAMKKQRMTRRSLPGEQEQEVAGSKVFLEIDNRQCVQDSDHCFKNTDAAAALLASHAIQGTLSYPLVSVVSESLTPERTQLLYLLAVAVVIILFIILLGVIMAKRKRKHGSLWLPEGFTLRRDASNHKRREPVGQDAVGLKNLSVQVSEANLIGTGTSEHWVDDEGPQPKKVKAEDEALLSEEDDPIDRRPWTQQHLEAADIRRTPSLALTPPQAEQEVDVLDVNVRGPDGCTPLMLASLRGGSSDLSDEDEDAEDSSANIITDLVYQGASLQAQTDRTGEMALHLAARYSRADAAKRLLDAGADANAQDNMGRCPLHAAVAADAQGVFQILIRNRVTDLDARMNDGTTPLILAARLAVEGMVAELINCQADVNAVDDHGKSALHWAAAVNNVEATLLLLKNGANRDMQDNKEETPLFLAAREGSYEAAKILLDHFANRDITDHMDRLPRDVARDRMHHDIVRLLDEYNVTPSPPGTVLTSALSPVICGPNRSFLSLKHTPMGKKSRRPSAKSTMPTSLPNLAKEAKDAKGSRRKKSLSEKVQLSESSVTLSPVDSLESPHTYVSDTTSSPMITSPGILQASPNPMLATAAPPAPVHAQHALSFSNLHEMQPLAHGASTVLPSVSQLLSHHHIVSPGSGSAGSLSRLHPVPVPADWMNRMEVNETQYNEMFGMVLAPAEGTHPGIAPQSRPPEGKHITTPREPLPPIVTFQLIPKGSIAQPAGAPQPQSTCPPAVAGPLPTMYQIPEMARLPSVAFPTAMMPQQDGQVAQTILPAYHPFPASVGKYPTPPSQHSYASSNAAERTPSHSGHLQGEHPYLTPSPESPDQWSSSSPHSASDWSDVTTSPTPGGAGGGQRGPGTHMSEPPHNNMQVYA

[6] = molecular target: Pro-neuregulin-1, membrane-bound isoform (Homo sapiens) (UniProt Q02297); experiment: small molecules binding neuregulin-1 protein – biochemical, small-molecule microarray, fluorescence 635/667, psychiatric disease protein project, primary screen (AID 1075); details: NRG1 binding, 635 nm fluorescence, higher = more signal;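 also: score combines 667 nm spot fluorescence with signal to noise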
[7] = system: Neuregulin-1 EGF-like domain; experiment: small molecules binding NRG1 EGF domain – biochemical, small-molecule microarray, 635 nm fluorescence, primary screen (AID 1081); details: higher = more signal;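 also: binding of the protein to compounds printed on small-molecule microarray slides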
[8] = FRG1 expression reporter modulators in myotubes – cell-based, C2C12 myotubes, firefly/Renilla luciferase, luminescence, FRG1 inhibition for FSHD, primary screen (AID 1084); details: FRG1 promoter luciferase, higher = more signal, called active from +8 up or from −8 down
[9] = small molecules captured by biotinylated probe aFST – biochemical, small-molecule microarray, fluorescence 635/667, stem cell growth factor project, primary screen (AID 1086); details: higher = more signal;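 also: score merges 667 nm fluorescence with signal-to-noise of each printed compound spot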
[10] = binders of probe aHhip on microarray, primary screen, stem cell growth factor project, biochemical, small-molecule microarray, fluorescence 635/667 (AID 1087); details: higher = more signal;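 also: score merges spot fluorescence at 667nm with spot signal to noise ratio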
[11] = system: PRMT1 (protein arginine N-methyltransferase 1); experiment: small molecules binding arginine methyltransferase PRMT1 – biochemical, small-molecule microarray, 635 nm fluorescence, primary screen (AID 1088); details: higher = more signal;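 also: binding of Prmt1 protein to compounds spotted on small-molecule microarray slides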
[12] = growth effects on S. cerevisiae YJM789 – YJM789 clinical isolate, OD600, 24 h, basal, primary screen (AID 1089); details: higher = more signal, called active from +8 up or from −8 down;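 also: growth of clinical yeast isolate S. cerevisiae YJM 789 seeded 1000 cells per well; test concentration not given here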
[13] = S. pombe growth modifiers, basal conditions – strain 972, OD600, 24 h, no modulator, primary screen (AID 1090);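 also: basal condition with compound alone and no growth modifier present; test concentration not given here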; details: S. pombe 972 growth, higher = more signal, called active from +8 up or from −8 down
[14] = budding yeast growth modifiers under rapamycin – strain BY4716, OD600, 96 h, primary screen (AID 1091); also: test concentration not given here; details: S. cerevisiae BY4716 + rapamycin, higher = more signal, called active from +8 up or from −8 down
[15] = molecular target: Torsin-1A-interacting protein 2 (Homo sapiens) (UniProt Q8NFQ8); experiment: small molecules binding lysate-expressed LULL1 – cell lysate, human LULL1 lysate, 635/667 nm fluorescence, primary screen (AID 1092); details: small-molecule microarray, hLULL1 lysate binding, 635 nm fluorescence; higher = more signal;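 also: probe is lysate of COS7 cells overexpressing human LULL1; score merges per-feature 667 nm fluorescence with signal-to-noise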
[16] = optical density change of DRC41 E. coli – strain DRC41, OD650, 24 h, E. coli filamentation project, primary screen (AID 1093);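 also: MC1000 strain lacking acrAB efflux and sulA so SOS filamentation is blocked; test concentration not given here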; details: E. coli DRC41 growth, higher = more signal, called active from +8 up or from −8 down
[17] = probe aLefty2 binding to arrayed compounds – biochemical, biotinylated probe, 635/667 nm fluorescence, primary screen (AID 1094); details: small-molecule microarray, higher = more signal;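 also: score merges spot fluorescence near 667 nm with spot signal-to-noise ratio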
[18] = system: Noggin (protein binding on small-molecule microarray); experiment: small molecules binding Noggin protein – biochemical, 635/667 nm fluorescence, primary screen (AID 1095); details: 635 nm fluorescence, higher = more signal;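 also: score merges 667 nm feature fluorescence with signal to noise over triplicate slides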
[19] = molecular target: Neurogenic locus notch homolog protein 3 (Homo sapiens) (UniProt Q9UM47); experiment: small molecules binding NOTCH3 protein – biochemical, 635/667 nm fluorescence, primary screen (AID 1096); details: small-molecule microarray, 635 nm fluorescence, higher = more signal
Neurogenic locus notch homolog protein 3 (Homo sapiens), sequence (Q9UM47 whole entry, looked up): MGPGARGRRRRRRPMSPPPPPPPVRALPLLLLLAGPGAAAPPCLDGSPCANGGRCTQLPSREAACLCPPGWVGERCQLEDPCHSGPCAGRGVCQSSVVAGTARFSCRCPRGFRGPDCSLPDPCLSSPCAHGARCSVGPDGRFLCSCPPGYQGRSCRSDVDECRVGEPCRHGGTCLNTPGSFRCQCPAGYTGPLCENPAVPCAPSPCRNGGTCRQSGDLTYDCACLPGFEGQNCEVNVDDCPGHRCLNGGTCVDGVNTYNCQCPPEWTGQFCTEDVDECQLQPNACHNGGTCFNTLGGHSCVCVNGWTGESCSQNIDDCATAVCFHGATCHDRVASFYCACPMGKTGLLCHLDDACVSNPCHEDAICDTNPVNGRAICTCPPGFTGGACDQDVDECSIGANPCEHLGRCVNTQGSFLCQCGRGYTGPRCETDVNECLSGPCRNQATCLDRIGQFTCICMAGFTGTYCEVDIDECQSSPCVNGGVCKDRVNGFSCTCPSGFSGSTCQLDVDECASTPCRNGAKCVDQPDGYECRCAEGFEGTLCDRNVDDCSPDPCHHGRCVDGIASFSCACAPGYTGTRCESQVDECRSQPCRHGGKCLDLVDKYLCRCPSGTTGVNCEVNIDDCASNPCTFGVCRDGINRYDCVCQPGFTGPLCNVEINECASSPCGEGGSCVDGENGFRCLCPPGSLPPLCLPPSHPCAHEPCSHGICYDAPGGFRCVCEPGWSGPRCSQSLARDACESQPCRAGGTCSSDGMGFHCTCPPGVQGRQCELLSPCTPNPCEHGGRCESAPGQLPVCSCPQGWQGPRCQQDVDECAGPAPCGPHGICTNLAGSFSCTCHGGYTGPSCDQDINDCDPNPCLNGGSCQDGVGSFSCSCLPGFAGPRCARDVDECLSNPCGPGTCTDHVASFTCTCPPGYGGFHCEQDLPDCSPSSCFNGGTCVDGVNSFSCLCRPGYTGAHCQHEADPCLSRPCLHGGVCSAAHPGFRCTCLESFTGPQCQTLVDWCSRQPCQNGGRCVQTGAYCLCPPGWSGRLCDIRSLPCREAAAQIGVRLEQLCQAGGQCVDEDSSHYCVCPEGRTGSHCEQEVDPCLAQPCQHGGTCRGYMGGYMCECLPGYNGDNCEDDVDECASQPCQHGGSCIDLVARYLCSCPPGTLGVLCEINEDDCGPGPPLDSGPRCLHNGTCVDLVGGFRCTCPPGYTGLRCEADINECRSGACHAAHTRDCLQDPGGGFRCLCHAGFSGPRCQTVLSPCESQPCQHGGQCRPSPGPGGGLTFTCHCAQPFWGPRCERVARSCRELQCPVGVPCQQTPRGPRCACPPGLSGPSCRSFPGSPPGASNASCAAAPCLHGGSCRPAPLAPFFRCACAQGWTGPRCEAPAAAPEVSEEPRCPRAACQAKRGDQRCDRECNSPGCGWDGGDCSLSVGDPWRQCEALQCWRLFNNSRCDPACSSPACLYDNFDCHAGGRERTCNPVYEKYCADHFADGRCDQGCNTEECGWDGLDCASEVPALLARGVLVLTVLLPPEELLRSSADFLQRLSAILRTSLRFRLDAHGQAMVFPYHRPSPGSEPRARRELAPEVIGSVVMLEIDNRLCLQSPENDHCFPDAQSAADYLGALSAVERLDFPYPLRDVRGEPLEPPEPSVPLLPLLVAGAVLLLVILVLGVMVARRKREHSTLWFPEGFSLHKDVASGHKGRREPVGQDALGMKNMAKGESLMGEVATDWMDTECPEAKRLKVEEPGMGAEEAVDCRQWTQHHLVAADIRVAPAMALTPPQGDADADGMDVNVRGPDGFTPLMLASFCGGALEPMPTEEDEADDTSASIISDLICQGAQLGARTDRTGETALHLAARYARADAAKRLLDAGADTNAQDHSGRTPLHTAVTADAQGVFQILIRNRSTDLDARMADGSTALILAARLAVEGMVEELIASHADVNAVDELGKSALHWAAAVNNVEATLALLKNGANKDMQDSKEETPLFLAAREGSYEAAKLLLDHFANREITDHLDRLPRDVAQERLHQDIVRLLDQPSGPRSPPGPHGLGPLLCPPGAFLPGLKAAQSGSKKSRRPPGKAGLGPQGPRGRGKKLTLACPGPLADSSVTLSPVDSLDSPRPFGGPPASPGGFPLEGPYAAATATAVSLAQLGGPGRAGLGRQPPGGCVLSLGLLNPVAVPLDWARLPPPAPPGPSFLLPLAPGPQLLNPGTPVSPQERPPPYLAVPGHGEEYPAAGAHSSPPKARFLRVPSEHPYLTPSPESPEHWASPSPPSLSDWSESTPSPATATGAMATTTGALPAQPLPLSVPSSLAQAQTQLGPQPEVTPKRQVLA

[20] = probe aEGFR binding to arrayed compounds – biochemical, biotinylated probe, 635/667 nm fluorescence, primary screen (AID 1097); details: small-molecule microarray, higher = more signal;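 also: probe is a biotinylated anti-EGFR antibody binding compounds printed on slides; score combines fluorescence near 667 nm and signal to noise of each spot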

## CC(CCN1CCc2nc(-c3ccccc3)c(-c3ccccc3)cc2C1)=NOC(C)CN1CCCc2nc(C)c(C)cc21 (stereo not given)
[1]
  composite z-score: -0.0304
[2]
  composite z-score: 1.12
[3]
  composite z-score: 0.0762
[4]
  composite z-score: 0.681
[5]
  composite z-score: 1.4
[6]
  composite z-score: 0.72
[7]
  composite z-score: 1.08
[8]
  z-score: 1.1 (inactive)
[9]
  composite z-score: 0.676
[10]
  composite z-score: 0.316
[11]
  composite z-score: 1.56
[12]
  z-score: -1.4 (inactive)
[13]
  z-score: -12.6 (active)
[14]
  z-score: -3.45 (inactive)
[15]
  composite z-score: 2.22
[16]
  z-score: 0.419 (inactive)
[17]
  composite z-score: 0.0704
[18]
  composite z-score: 0.582
[19]
  composite z-score: 1.09
[20]
  composite z-score: 0.0709

## COC(=O)CC=C[C@@H](C)[C@@H](C=NOC(C)CN1CCCCc2nc(C)c(C)cc21)NS(=O)(=O)c1ccc(C)cc1 (stereo not given in full)
[1]
  composite z-score: 0.061
[2]
  composite z-score: 0.751
[3]
  composite z-score: -0.0422
[4]
  composite z-score: 0.471
[5]
  composite z-score: 0.318
[6]
  composite z-score: -0.279
[7]
  composite z-score: -0.776
[8]
  z-score: 0.511 (inactive)
[9]
  composite z-score: 0.38
[10]
  composite z-score: 0.0735
[11]
  composite z-score: 0.63
[12]
  z-score: -1.12 (inactive)
[13]
  z-score: 0.22 (inactive)
[14]
  z-score: 0.121 (inactive)
[15]
  composite z-score: -0.137
[16]
  z-score: 0.86 (inactive)
[17]
  composite z-score: 0.0768
[18]
  composite z-score: 0.52
[19]
  composite z-score: 0.265
[20]
  composite z-score: -0.0836

## CON(C)C(=O)c1nnc2c(n1)[nH]c1ccccc12
[1]
  composite z-score: -0.262
[2]
  composite z-score: 0.668
[3]
  composite z-score: -0.165
[4]
  composite z-score: 0.494
[5]
  composite z-score: 0.448
[6]
  composite z-score: 0.0309
[7]
  composite z-score: 0.823
[8]
  z-score: 168 (active)
[9]
  composite z-score: -0.128
[10]
  composite z-score: -0.323
[11]
  composite z-score: 0.194
[12]
  z-score: -0.545 (inactive)
[13]
  z-score: 0.577 (inactive)
[14]
  z-score: -0.298 (inactive)
[15]
  composite z-score: 0.3
[16]
  z-score: 0.816 (inactive)
[17]
  composite z-score: -0.0931
[18]
  composite z-score: 0.586
[19]
  composite z-score: 0.483
[20]
  composite z-score: -0.121

## COCC#Cc1ccc([C@@H]2N[C@H](C(=O)O)CC[C@H]2C)cc1
[1]
  composite z-score: -0.308
[2]
  composite z-score: -0.087
[3]
  composite z-score: -0.12
[4]
  composite z-score: 0.0921
[5]
  composite z-score: 0.314
[6]
  composite z-score: -0.595
[7]
  composite z-score: -0.616
[8]
  z-score: -1.34 (inactive)
[9]
  composite z-score: 0.399
[10]
  composite z-score: 0.132
[11]
  composite z-score: 0.13
[12]
  z-score: -1.63 (inactive)
[13]
  z-score: -1.81 (inactive)
[14]
  z-score: -1.34 (inactive)
[15]
  composite z-score: 0.237
[16]
  z-score: 0.874 (inactive)
[17]
  composite z-score: -0.186
[18]
  composite z-score: 0.165
[19]
  composite z-score: -0.54
[20]
  composite z-score: -0.0953

## Cc1ccc2[nH]c3nc(CCCn4ccnc4-c4ccccc4)nnc3c2c1
[1]
  composite z-score: -0.172
[2]
  composite z-score: 0.616
[3]
  composite z-score: -0.119
[4]
  composite z-score: 0.247
[5]
  composite z-score: 1.63
[6]
  composite z-score: 0.742
[7]
  composite z-score: 1.12
[8]
  z-score: 0.921 (inactive)
[9]
  composite z-score: 0.26
[10]
  composite z-score: 0.0274
[11]
  composite z-score: 0.842
[12]
  z-score: 0.324 (inactive)
[13]
  z-score: 0.0855 (inactive)
[14]
  z-score: -0.425 (inactive)
[15]
  composite z-score: 1.38
[16]
  z-score: 1.13 (inactive)
[17]
  composite z-score: 0.504
[18]
  composite z-score: 0.385
[19]
  composite z-score: 1.12
[20]
  composite z-score: -0.009

## O=C1CCCC=C1C(O)COCc1ccccc1 (stereo not given)
[1]
  composite z-score: -0.356
[2]
  composite z-score: 0.217
[3]
  composite z-score: -0.214
[4]
  composite z-score: 0.225
[5]
  composite z-score: -0.263
[6]
  composite z-score: -0.179
[7]
  composite z-score: 0.332
[8]
  z-score: 0.91 (inactive)
[9]
  composite z-score: -0.302
[10]
  composite z-score: -0.194
[11]
  composite z-score: -0.544
[12]
  z-score: 0.249 (inactive)
[13]
  z-score: -0.233 (inactive)
[14]
  z-score: 0.456 (inactive)
[15]
  composite z-score: -0.395
[16]
  z-score: 0.202 (inactive)
[17]
  composite z-score: -0.212
[18]
  composite z-score: 0.022
[19]
  composite z-score: -0.256
[20]
  composite z-score: -0.142

## CC(C)=CCCC(C)=CCON=C1C[C@@H](O)[C@@H](O)[C@@H]2[C@@H]3C(=O)N(c4cccc(Oc5ccccc5)c4)C(=O)[C@@H]3CC[C@H]12
[1]
  composite z-score: -0.304
[2]
  composite z-score: -0.0323
[3]
  composite z-score: -0.0296
[4]
  composite z-score: 0.0259
[5]
  composite z-score: 0.206
[6]
  composite z-score: 0.691
[7]
  composite z-score: 0.877
[8]
  z-score: 0.122 (inactive)
[9]
  composite z-score: 0.305
[10]
  composite z-score: 0.06
[11]
  composite z-score: 1.04
[12]
  z-score: 0.788 (inactive)
[13]
  z-score: -0.0823 (inactive)
[14]
  z-score: -0.407 (inactive)
[15]
  composite z-score: 1.12
[16]
  z-score: 0.204 (inactive)
[17]
  composite z-score: -0.138
[18]
  composite z-score: 0.485
[19]
  composite z-score: 0.782
[20]
  composite z-score: 0.0209

## CCOC(=O)[C@H](CC(C)C)NC(=O)CCC1CC(OC(=O)NCCc2ccc(F)cc2)CC2(CCCC(COC(=O)NCc3cccc4ccccc34)O2)O1 (stereo not given in full)
[1]
  composite z-score: -0.249
[2]
  composite z-score: 0.685
[3]
  composite z-score: -0.195
[4]
  composite z-score: 0.162
[5]
  composite z-score: 0.401
[6]
  composite z-score: 0.0303
[7]
  composite z-score: 0.76
[8]
  z-score: 1.95 (inactive)
[9]
  composite z-score: 0.748
[10]
  composite z-score: -0.134
[11]
  composite z-score: 0.733
[12]
  z-score: -0.175 (inactive)
[13]
  z-score: -0.421 (inactive)
[14]
  z-score: 0.238 (inactive)
[15]
  composite z-score: 2.16
[16]
  z-score: 0.415 (inactive)
[17]
  composite z-score: -0.181
[18]
  composite z-score: 0.261
[19]
  composite z-score: -0.773
[20]
  composite z-score: -0.0995

## C[C@@H]1CC[C@H]2C(=O)OC(Cc3ccccc3)CN2[C@H]1c1ccc(Br)cc1 (stereo not given in full)
[1]
  composite z-score: -0.438
[2]
  composite z-score: -0.441
[3]
  composite z-score: -0.156
[4]
  composite z-score: 0.578
[5]
  composite z-score: -0.125
[6]
  composite z-score: 0.485
[7]
  composite z-score: 1.01
[8]
  z-score: -0.156 (inactive)
[9]
  composite z-score: -0.103
[10]
  composite z-score: 0.0373
[11]
  composite z-score: 1.28
[12]
  z-score: 0.127 (inactive)
[13]
  z-score: -6.77 (inactive)
[14]
  z-score: -0.624 (inactive)
[15]
  composite z-score: 1.18
[16]
  z-score: 0.823 (inactive)
[17]
  composite z-score: -0.0923
[18]
  composite z-score: 0.151
[19]
  composite z-score: 0.0343
[20]
  composite z-score: -0.133

## O=C1[C@H]2[C@H]3[C@H](O)[C@H](O)CC(=NOC[C@@H](O)COCc4ccco4)[C@@H]3CC[C@H]2C(=O)N1Cc1ccccc1
[1]
  composite z-score: -0.645
[2]
  composite z-score: 0.389
[3]
  composite z-score: -0.171
[4]
  composite z-score: -0.0702
[5]
  composite z-score: 0.0535
[6]
  composite z-score: 0.39
[7]
  composite z-score: 1.24
[8]
  z-score: 0.668 (inactive)
[9]
  composite z-score: 0.248
[10]
  composite z-score: -0.115
[11]
  composite z-score: 1.53
[12]
  z-score: -0.444 (inactive)
[13]
  z-score: -0.801 (inactive)
[14]
  z-score: -1.63 (inactive)
[15]
  composite z-score: 2.66
[16]
  z-score: 0.267 (inactive)
[17]
  composite z-score: -0.166
[18]
  composite z-score: 1.04
[19]
  composite z-score: 0.841
[20]
  composite z-score: 0.0673
